Data on 52 compounds can be found in PubChem BioAssay AID686979 (National Center for Advancing Translational Sciences (NCATS), 2013).

The whole screen tested about 420,000 compounds, of which about 50,000 (12%) were called active. About 26% were inconclusive and are not listed. The call rests on the fitted dose curve; in most records, active means well fitted inhibition curve with a large enough effect; inconclusive means small, poorly fitted or top-dose-only effect; inactive means flat fitted curve, though single readings scatter. For the sample, actives were picked, then their nearest neighbours and some compounds at random.
On the % scale 0 is the no-effect control and ±100 the full control effect; potency means the concentration at half of the fitted maximal effect.

This experiment is described as follows: qHTS for Inhibitors of human tyrosyl-DNA phosphodiesterase 1 (TDP1): qHTS in cells in presence of CPT. Further: nearly all actives have a fitted effect of over 55% in size. The following applies: chicken DT40 Tdp1-/-;hTDP1 cells + 20 nM CPT, ATP luminescence, 48 h; series mostly up to 46.2 µM; activity change, negative = growth inhibition: at the top concentration. The procedure, abridged: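 Cell growth measured by CellTiter-Glo luminescence after a minimum 48 h, 37 C compound exposure with 20 nM CPT in Tdp1-knockout DT40 cells stably expressing hTDP1, seeded 400/well; qHTS titration format.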
Turning to `CCOc1ccc2oc(C(=O)N(CC)CC(=O)Nc3ccc(NC(C)=O)cc3)c(C)c2c1`, the “activity change, negative = growth inhibition” value is 0.608% (inactive).

For the compound `COc1ccc(OC)c(NC(=O)c2cc(-c3cc(F)ccc3OCC3CCCO3)n[nH]2)c1` (configuration not stated), the Potency is 8.2 µM (active).

Take `COc1cccc(Cn2cnc3c([N+](=O)[O-])c(C)c(C)cc32)c1`: the “activity change, negative = growth inhibition” value was -13% (inactive).

On to `O=C(COC(=O)c1cnccn1)Nc1ccc(Cl)cc1C(F)(F)F`, for which the “activity change, negative = growth inhibition” value is -2.73% (inactive).

For the compound `O=C(COc1ccc(S(=O)(=O)N2CCOCC2)cc1Cl)N1CCOCC1`, the “activity change, negative = growth inhibition” value is 1.63% (inactive).

On to `Cc1ccc(NC(=O)NC(=O)N(C2CCCCC2)S(=O)(=O)c2ccccc2)cc1`, for which the “activity change, negative = growth inhibition” value is -10.3% (inactive).

As for `CC1CCCCC1NC(=O)CSc1nnc(-c2ccncc2)n1CCCN(C)C` (configuration not stated), the “activity change, negative = growth inhibition” value was 10.5% (inactive).

Turning to `CC(C)c1ccc(C2C(C(=O)c3ccco3)=C(O)C(=O)N2CC2CCCO2)cc1` (configuration not stated), the Potency was 20.6 µM (active).

Take `COC(=O)C(C)Oc1ccc2c(-c3cccc([N+](=O)[O-])c3)cc(=O)oc2c1` (configuration not stated): the “activity change, negative = growth inhibition” value is -14.6% (inactive).

For `CC(C)(C)Nc1c(N)c(=O)oc2ccccc12`, the “activity change, negative = growth inhibition” value is -22.7% (inactive).

Take `CCOC(=O)c1cc2cc3ccccc3cc2oc1=O`: the “activity change, negative = growth inhibition” value was 1.87% (inactive).

In the case of `CN(C)CCSc1nc(N)c2c3c(sc2n1)COC(C)(C)C3`, the “activity change, negative = growth inhibition” value was -2.4% (inactive).

Take `O=C(CCc1c[nH]c2ccccc12)NCCOc1ccccc1`: the “activity change, negative = growth inhibition” value is 0.982% (inactive).

Turning to `Cc1ccc(CN(C)C[C@@H]2OCc3cnnn3CCCC(=O)N([C@@H](C)CO)C[C@H]2C)cc1`, the “activity change, negative = growth inhibition” value is -7.27% (inactive).

With `CCc1ccc(C(=O)N2CCN(S(=O)(=O)c3sc(C(=O)O)c(C)c3C(=O)O)CC2)cc1`, the “activity change, negative = growth inhibition” value is -12.2% (inactive).

For the compound `Cc1cccc(N=C2SC(C)CN2C(=O)CN2C(=O)NC3(CCCC3)C2=O)c1` (configuration not stated), the “activity change, negative = growth inhibition” value is 1.26% (inactive).

`COc1cccc(N(CC(=O)Nc2cccc(F)c2)S(C)(=O)=O)c1`: the “activity change, negative = growth inhibition” value is -23.4% (inactive).

For the compound `COC(=O)CSC1=C(C#N)C(c2ccccc2OC)C(C(=O)OC)C(=O)N1` (configuration not stated), the “activity change, negative = growth inhibition” value was 11.7% (inactive).

For the compound `O=C(CC1Oc2ccccc2NC1=O)NCc1ccc(F)cc1` (configuration not stated), the “activity change, negative = growth inhibition” value is -23.2% (inactive).

Regarding `Cc1cccc(C)c1NC(=O)COC(=O)c1ccccc1O`, the “activity change, negative = growth inhibition” value is -1.8% (inactive).

With `O=C1NC[C@H](CCCCN2C[C@H](Cc3ccccc3)N(Cc3ccccc3)C(=O)C2=O)N(CCc2ccc(O)cc2)C1=O`, the “activity change, negative = growth inhibition” value was 7.35% (inactive).

With `CCC(=O)Nc1nc2ccccc2n1Cc1ccccc1C`, the Potency was 14.6 µM (active).

Take `Cc1noc(C)c1C(=O)NCCc1ccc(S(N)(=O)=O)cc1`: the “activity change, negative = growth inhibition” value is -7.27% (inactive).

Regarding `CCCCc1nc2ccc(F)cc2cc1C`, the “activity change, negative = growth inhibition” value is -17.5% (inactive).

Turning to `O=C(CNC(=O)c1ccccc1Br)NNC(=O)c1cccs1`, the “activity change, negative = growth inhibition” value is -1.12% (inactive).

Turning to `COCCCNC(=O)C1CC(=O)N(CCc2ccc(F)cc2)C1` (configuration not stated), the “activity change, negative = growth inhibition” value is -12.4% (inactive).

With `COCCNc1nc(N)c([N+](=O)[O-])c(N2CCCCCC2)n1`, the “activity change, negative = growth inhibition” value was 11.3% (inactive).

Take `COc1ccc(NS(=O)(=O)c2ccc(NC(=O)c3ccc(N(C)S(C)(=O)=O)cc3)cc2)cc1`: the Potency is 8.2 µM (active).

As to `O=C1Oc2ccccc2C(=O)/C1=C/c1ccccc1O`, the Potency is 5.8 µM (active).

With `O=C1N(c2ccc(Cl)cc2)C(c2ccc(Cl)cc2)N2CCCN12` (configuration not stated), the “activity change, negative = growth inhibition” value was 8.43% (inactive).

On to `O=C(O)c1cnn2c(C(F)(F)F)cc(-c3ccccc3)nc12`, for which the “activity change, negative = growth inhibition” value was -7.77% (inactive).

As for `O=C1N(c2ccccc2)C(=Nc2ccccc2)SC12CC2`, the “activity change, negative = growth inhibition” value was -10.5% (inactive).

For the compound `COc1ccc(C(=O)COC(=O)C(O)c2ccccc2)c(OC)c1` (configuration not stated), the “activity change, negative = growth inhibition” value was 16.3% (inactive).

For the compound `CCS(=O)(=O)N1CCC(N2CCN(c3ccccc3)CC2)CC1`, the “activity change, negative = growth inhibition” value is 3.97% (inactive).

For the compound `Cc1csc(NC(=O)CSc2nc(=O)n(CCCN(C)C)c3c2CCC3)n1`, the “activity change, negative = growth inhibition” value was 4.71% (inactive).

As for `CCOc1cccc(/C=C/c2ccc3ccccc3n2)c1OC(C)=O`, the Potency was 18.4 µM (active).

Consider `Cc1cc(C)c(CN2CCN(C(=O)Cn3ccc(NC(=O)OCc4ccccc4)nc3=O)CC2)c(C)c1`, for which the Potency was 5.17 µM (active).

For `CC1(C)Cc2nc3sc4c(SCC(=O)NC(c5ccccc5)c5ccccc5)ncnc4c3cc2CO1`, the Potency was 8.2 µM (active).

On to `COc1cc(SC)ccc1C(=O)N(Cc1ccccc1)c1ccccc1`, for which the “activity change, negative = growth inhibition” value is -29.6% (inactive).

As to `Cc1ccc(NC(=O)CN(C)Cc2ccc(F)cc2)c([N+](=O)[O-])c1`, the “activity change, negative = growth inhibition” value was -19.4% (inactive).

On to `O=C(NC1(C(F)(F)F)NC(=O)N(C2CCCCC2)C1=O)c1ccco1` (configuration not stated), for which the Potency result was “inactive”.

Regarding `CCOC(=O)Cc1csc(NC(=O)CSc2nc(C)cc(=O)[nH]2)n1`, the Potency was 23.1 µM (active).

Take `CN1CCN(S(=O)(=O)c2ccc(Nc3ccc(F)cc3)nc2)CC1`: the “activity change, negative = growth inhibition” value is -5.23% (inactive).

As for `O=S(=O)(NCc1ccccc1)c1ccc(S(=O)(=O)N2CCCC2)cc1`, the “activity change, negative = growth inhibition” value was -21.9% (inactive).

Consider `Cc1sc2c(c1C)c(=O)n(-c1ccccc1)c(=O)n2CC(=O)NCC1CCCO1` (configuration not stated), for which the “activity change, negative = growth inhibition” value is -3.05% (inactive).

As for `Cc1ccccc1C(=O)Nc1ccccc1Sc1ccccc1`, the “activity change, negative = growth inhibition” value was 5.44% (inactive).

Regarding `O=C(CCN1CCCCC1)Nc1ccc(F)c(F)c1`, the “activity change, negative = growth inhibition” value is 1.1% (inactive).

As for `Cc1cc(C)n(-c2ccc(C(=O)O)cc2[N+](=O)[O-])n1`, the “activity change, negative = growth inhibition” value was 14.8% (inactive).

With `COC(=O)C1(C)NC(c2ccc(C)cc2)C2C(=O)N(c3ccc(F)cc3)C(=O)C21` (configuration not stated), the “activity change, negative = growth inhibition” value is -1.12% (inactive).

Regarding `CC(C)OC(=O)c1ccc(NCc2cc(O)ccc2O)cc1Cl`, the Potency was 2.91 µM (active).

`Cc1ccc([C@@H]2CC(=O)[C@@H]3CN(S(=O)(=O)c4ccc(C)cc4)[C@H](c4ccccc4F)C[C@@H]3N2S(=O)(=O)c2ccc(Cl)cc2)cc1`: the “activity change, negative = growth inhibition” value is -12.2% (inactive).

On to `Cc1ccc(S(=O)(=O)NCCSc2ccccc2)cc1[N+](=O)[O-]`, for which the “activity change, negative = growth inhibition” value is -12.8% (inactive).
